Some compounds were tested as several samples or in several runs, with calls that do not always agree. The source made the active and inactive calls. The calls were made as follows: active = hit-call score of the fitted dose curve at least 0.9, where 1 is the maximum; inactive = score below 0.9.
Experiment: ATG_Ets_CIS: Attagene CIS-FACTORIAL HepG2 Assay for human Erythroblast Transformation Specific (ETS) (AID 2282941)
Conditions: HepG2 ETS cis-reporter transcription, actives raise or lower the signal
Description: ATG_CIS is a cell-based, multiplexed-readout assay that uses HepG2, a human liver cell line, with measurements taken at 24 hours after chemical dosing in a 24-well plate.ATG_Ets_CIS is one of 52 assay component(s) measured or calculated from the ATG_CIS assay. It is designed to make measurements of mRNA induction, a form of inducible reporter, as detected with fluorescence intensity signals by Reverse transcription polymerase chain reaction (RT-PCR) and Capillary electrophoresis technology.Data from the assay component ATG_Ets_CIS was analyzed into 1 assay endpoint. This assay endpoint, ATG_Ets_CIS, was analyzed with bidirectional fitting relative to DMSO as the negative control and baseline of activity. Using a type of inducible reporter, measures of mRNA for gain or loss-of-signal activity can be used to understand the reporter gene at the transcription factor-level as they relate to the gene ETS1. Furthermore, this assay endpoint can be referred to as a primary readout, because this assay has produced multiple assay endpoints where this one serves a reporter gene function. To generalize the intended target to other relatable targets, this assay endpoint is annotated to the dna binding intended target family, where the subfamily is winged helix-turn-helix.
Human liver HepG2 cells are transiently transfected with multiple reporter transcription units (MRTUs) in 6-well plates using FuGene 6 reagent (Roche; 3 ml FuGene/1 mg DNA). The MRTU constructs are regulated by a cis-regulating element (promoter). […] A major difference between the CIS and TRANS system is that in CIS activities of endogenous TFs are measured, whereas the TRANS assay evaluates changes in activities of exogenous, chimeric NR-Gal4 proteins. […] At the end of 24 hour incubation, total RNA was isolated using TriZol reagent (Invitrogen). The isolated RNA is then reverse-transcribed using oligo(dT) primer and Mo-MLV reverse transcriptase (Invitrogen) with DNAse I (Ambion) treatment for 30 min. The one-tenth of the produced cDNA was amplified by PCR using Taq DNA polymerase (Invitrogen) and two reporter sequence-specific primers. The PCR products were fluorescently labeled by primer extension with 6-arboxyfluorescein (6-FAM) 5'-labeled reporter sequence-specific primer (2 min at 95 C, 20 s at 68 C and 10 min at 72 C) and these products were digested with 5U of HpaI (New England Biolabs) for 2h at 37 C. The fragments were purified using Qiaquick PCR columns (Qiagen), analyzed on an ABI 3130xL genetic analyzer (Applied Biosystems) with peak positions identified by using a set of X-rhodamine (ROX)-labeled MapMarker1000 molecular weight standards (BioVentures). The raw capillary electrophoresis data was processed using Attagraph software (Attagene).

SMILES | outcome | AC50
CCCCNc1ccccc1 | inactive | 
COC(OC(C)=O)c1ccccc1 (stereo not given) | inactive | 
FC(F)(F)C(F)(F)C(F)(F)C(F)(F)C(F)(F)CCI | inactive | 
CCCCCCCOC(=O)c1ccccc1C(=O)OCCCCCCC | inactive | 
CC(C)(C)C(=O)CC(=O)C(F)(F)C(F)(F)C(F)(F)F | inactive | 
CC(C)c1ccccc1N | inactive | 
O=C(O)C(F)(F)C(F)(F)C(F)(F)C(F)(F)C(F)(F)C(F)(F)C(F)(F)C(F)(F)C(F)(F)C(F)(F)C(F)(F)C(F)(F)C(F)(F)F | inactive | 
Cc1cc(C)cc(O)c1 | inactive | 
Nc1ccc(S(=O)(=O)Nc2nccs2)cc1 | inactive | 
CC(Cc1ccc(O)c(O)c1)C(C)Cc1ccc(O)c(O)c1 (stereo not given) | inactive | 
CCCCCCS | inactive | 
O=C(O)C(F)(F)C(F)(F)C(F)F | inactive | 
O=S(=O)(O)c1ccc2ccccc2c1 | inactive | 
CNC(=S)NC | inactive | 
Cc1ccc(S(=O)(=O)OCC(F)(F)C(F)(F)C(F)(F)C(F)(F)C(F)(F)C(F)F)cc1 | inactive | 
c1ccc(B(c2ccccc2)c2ccccc2)cc1 | inactive | 
CCCCCCC(C)OC(=O)CCCCC(=O)OC(C)CCCCCC (stereo not given) | inactive | 
FC1CC(F)(F)C(F)(F)C1(F)F (stereo not given) | inactive | 
C=C(C)C(=O)OCCC(F)(F)C(F)(F)C(F)(F)C(F)(F)C(F)(C(F)(F)F)C(F)(F)F | inactive | 
FC(F)(F)C(F)(F)C(F)(F)C(F)(F)C(F)(F)C(F)(F)CC1CO1 (stereo not given) | inactive | 

SMILES | outcome | AC50
OCC(F)(F)C(F)(F)C(F)(F)C(F)(F)C(F)(F)C(F)(F)F |  | 236 µM (active)
O=C(O)C(F)(F)C(F)(F)OC(F)(F)F | inactive | 
CCCCCCCCC(F)(F)C(F)(F)C(F)(F)C(F)(F)C(F)(F)C(F)(F)F | inactive | 
OCCCC(F)(F)C(F)(F)C(F)(F)F | inactive | 
O=C(O)C(F)(F)C(F)(F)C(F)(F)C(F)(F)C(F)(F)C(F)(F)C(F)(F)C(F)(F)C(F)(F)C(F)F | inactive | 
OCCCC(F)(F)C(F)(F)C(F)(F)C(F)(F)C(F)(F)C(F)(F)C(F)(F)F | inactive | 50 µM (active)
OCC(F)(F)C(F)(F)C(F)(F)C(F)F | inactive | 
O=C(O)C(F)(F)C(F)(F)C(F)(F)C(F)(F)C(F)(F)C(F)(F)C(F)(F)C(F)(F)Cl | inactive | 
CCCCCC=O | inactive | 
O=C(O)C(F)(OC(F)(F)C(F)(OC(F)(F)C(F)(F)C(F)(F)F)C(F)(F)F)C(F)(F)F (stereo not given) | inactive | 
CCc1ccc(C(c2ccc(CC)cc2)C(Cl)Cl)cc1 | inactive | 
CN(C)Cc1ccccc1O | inactive | 
FC(F)(F)C(F)(F)C(F)(F)CI | inactive | 
CCN(Cc1cccc(S(=O)(=O)O)c1)c1ccc(C(=C2C=CC(=[N+](CC)Cc3cccc(S(=O)(=O)O)c3)C=C2)c2ccc(O)cc2S(=O)(=O)[O-])cc1 | inactive | 
COC(=O)CCC(F)(F)C(F)(F)C(F)(F)C(F)(F)F | inactive | 
CCCCOCCOCCOC(=O)CCCCC(=O)OCCOCCOCCCC | inactive | 
C1COCCN1 | inactive | 
FC(F)(F)C(F)(F)C(F)(F)C(F)(F)C(F)(F)C(F)(F)CCS | inactive | 
O=S(=O)(OCCOC(F)(F)F)C(F)(F)F | inactive | 
